Source: a collection of fitness landscapes (doi:10.1126/science.1257360)
Over roughly 140,000 sequences, “enrichment ratio after two sorts for PhoP signalling” has its median near 0; the highest 2% begin near 11. The full list was thinned out, with the highest values kept by preference.

B1: PhoQ; a variant is named by its letters at X, in order, P23837 (parent)
chain: MKKLLRLFFPLSLRVRFLLATAAVVLVLSLAYGMVALIGYSVSFDKTTFRLLRGESNLFYTLAKWENNKLHVELPENIDKQSPTMTLIYDENGQLLWAQRDVPWLMKMIQPDWLKSNGFHEIEADVNDTSLLLSGDHSIQQQLQEVREDDDDAEMTHSVAVNVYPATSRMPKLTIVVVDTIPVELKSSYMVWSWFIYVLSANLLLVIPLLWVAAWWSLRPIEALAKEVRELEEHNRELLNPATTRELTSLVRNLNRLLKSERERYDKYRTTLTDLTHSLKTPLXXLQXXLRSLRSEKMSVSDAEPVMLEQISRISQQIGYYLHRASMRGGTLLSRELHPVAPLLDNLTSALNKVYQRKGVNISLDISPEISFVGEQNDFVEVMGNVLDNACKYCLEFVEISARQTDEHLYIVVEDDGPGIPLSKREVIFDRGQRVDTLRPGQGVGLAVAREITEQYEGKIVAGESMLGGARMEVIFGRQHSAPKDE

Variants of: B1
Assay: enrichment ratio after two sorts for PhoP signalling (ratio (wild type AVST 3.29)); higher = more functional
Details: with PhoP (E. coli)

Variant	enrichment ratio
TTNV	7.65
PFAG	≤ 0.25
DGGW	≤ 0.25
SISI	19.1
WLSI	≤ 0.25
SNSK	≤ 0.25
KYSI	≤ 0.25
KLSI	≤ 0.25
RISI	≤ 0.25
SNSR	≤ 0.25
SNSI	12.4
SLSI	12.7
MVAF	8.08
VNTQ	≤ 0.25
FEKW	≤ 0.25
RVKS	≤ 0.25
YPRG	≤ 0.25
SCSK	14.3
SCPM	7.6
SCPA	≤ 0.25
SCPI	15.2
SCGD	≤ 0.25
SCSR	6.9
PQKP	≤ 0.25

Variant	enrichment ratio
RTKL	≤ 0.25
YQFF	≤ 0.25
PSPG	≤ 0.25
QCSG	32
QCSK	≤ 0.25
GCSN	3.22
QCWG	1.24
GCSG	6.35
QCSN	17.6
YSWT	≤ 0.25
VTWY	≤ 0.25
LKQC	≤ 0.25
MYLH	≤ 0.25
YKYI	≤ 0.25
TDCS	11.3
KDCA	≤ 0.25
TDCA	14.6
FDCQ	≤ 0.25
TDCI	≤ 0.25
LTCQ	≤ 0.25
ADCS	≤ 0.25
TDCQ	20.3
FDCA	≤ 0.25
ERGV	≤ 0.25

Variant	enrichment ratio
TKWP	≤ 0.25
PTMY	≤ 0.25
TGMY	12.7
NGMY	≤ 0.25
STMY	12.6
KYMY	≤ 0.25
HKMY	≤ 0.25
TKMY	24
SWMY	≤ 0.25
ADMY	0.253
AIMY	6.62
RGMY	≤ 0.25
AGMY	20
ICMS	2.8
QRAT	≤ 0.25
FCCR	≤ 0.25
DASH	≤ 0.25
RNKS	≤ 0.25
KSMY	≤ 0.25
NSMY	≤ 0.25
AEMY	20.4
TSMY	12.3
CTMY	42.4
YTMY	≤ 0.25

Variant	enrichment ratio
ATMY	7.37
TGME	≤ 0.25
AEYE	≤ 0.25
WIMY	≤ 0.25
AEME	29.5
NEMY	≤ 0.25
NYYK	≤ 0.25
IYHP	≤ 0.25
HPGR	≤ 0.25
EGAD	≤ 0.25
VQVR	≤ 0.25
KMTK	≤ 0.25
RCAP	≤ 0.25
FMFM	≤ 0.25
MEMC	4.97
IEMC	12.9
SRMC	≤ 0.25
TCMC	24.2
TYMC	≤ 0.25
VPMC	≤ 0.25
TEMC	18.9
VEMC	15.7
ITMC	≤ 0.25
VYMC	0.507

Variant	enrichment ratio
VCMC	1.73
EEMC	≤ 0.25
DVLN	≤ 0.25
IGSC	≤ 0.25
SHAH	5.87
VCLL	6.51
FKPV	≤ 0.25
QEMC	≤ 0.25
TAMC	14.6
SIMC	19.4
NEMC	≤ 0.25
SEMC	18
SLMC	3.3
KAMC	≤ 0.25
YAMC	≤ 0.25
KYMC	≤ 0.25
SCMC	12.6
SPMC	≤ 0.25
SYMC	≤ 0.25
KIGP	≤ 0.25
VITT	≤ 0.25
TPNM	≤ 0.25
YGCE	≤ 0.25
NYTT	≤ 0.25

Variant	enrichment ratio
FHLQ	≤ 0.25
ESME	≤ 0.25
VRRK	≤ 0.25
PKDY	≤ 0.25
VMIQ	≤ 0.25
YFFH	≤ 0.25
WWTW	≤ 0.25
GPQA	≤ 0.25
STMC	8.81
IIMC	≤ 0.25
SAMC	18.1
EEMP	≤ 0.25
QQNV	≤ 0.25
YMKP	≤ 0.25
KMQM	≤ 0.25
TNQM	14.3
LNQM	≤ 0.25
MNQM	≤ 0.25
NNQM	30
TWQM	≤ 0.25
HAQM	≤ 0.25
TMQM	12.8
NNCK	≤ 0.25
VGDP	≤ 0.25

Variant	enrichment ratio
RAMR	≤ 0.25
YTYM	≤ 0.25
WMWP	≤ 0.25
KSIC	≤ 0.25
TDIC	14.4
SCIC	7.92
TDVG	4.14
STIC	13
LTIC	≤ 0.25
SDVC	11.5
YTIC	≤ 0.25
KDVC	≤ 0.25
TDVC	24.1
SYVC	0.486
SDVG	1.53
NESI	≤ 0.25
PFYL	≤ 0.25
GFIL	≤ 0.25
INEF	≤ 0.25
MTNK	≤ 0.25
IERL	≤ 0.25
MGNR	≤ 0.25
FHQW	≤ 0.25
WMHQ	≤ 0.25

Variant	enrichment ratio
VIIW	≤ 0.25
SYIC	0.411
SDIC	15.1
SDRC	≤ 0.25
VCHE	≤ 0.25
GIRT	≤ 0.25
ASGM	22.7
ASRM	≤ 0.25
ASPM	0.773
ASTM	12.3
ASGD	≤ 0.25
ASWM	≤ 0.25
ASAY	4.58
ASAM	20.2
ASDH	≤ 0.25
TKYS	≤ 0.25
NHDM	≤ 0.25
KGIG	≤ 0.25
IWNF	≤ 0.25
ETES	≤ 0.25
IRLA	0.272
GMFY	≤ 0.25
FLEE	≤ 0.25
PCYL	≤ 0.25

Variant	enrichment ratio
FIHC	≤ 0.25
LFFW	≤ 0.25
KMQS	≤ 0.25
MMQI	≤ 0.25
TMQS	14.3
TMQI	12.3
NMQS	≤ 0.25
TMQP	≤ 0.25
KESH	≤ 0.25
VQMH	≤ 0.25
RVAL	≤ 0.25
VFSS	≤ 0.25
TFSK	≤ 0.25
TFSS	11.4
CFSS	11.9
WFSS	≤ 0.25
TGSS	11
LGDN	≤ 0.25
FQYK	≤ 0.25
STSM	16.4
SNSM	33.4
SNSF	10.8
ITSM	2.11
SVSM	13.3

Variant	enrichment ratio
SISF	10.7
SVRM	≤ 0.25
SISM	16
KYSM	≤ 0.25
LTSM	≤ 0.25
SVGM	9.35
HVDL	≤ 0.25
YFNP	≤ 0.25
PTIT	≤ 0.25
IFSN	≤ 0.25
KGDF	≤ 0.25
SSSF	10
FCSM	0.747
SRSM	0.977
SCSF	9.85
SMSF	5.95
NSSM	0.911
SMSM	12.4
SMHF	≤ 0.25
SQSM	15.9
SDSM	1.33
SSSM	14.8
SCSM	14.5
SGVE	≤ 0.25

Variant	enrichment ratio
SWGV	≤ 0.25
IDET	≤ 0.25
RIHD	≤ 0.25
LNHQ	≤ 0.25
IEMK	≤ 0.25
EVHQ	≤ 0.25
KSSM	≤ 0.25
SGSF	1.84
NVSM	≤ 0.25
TVSM	37.3
SPSM	≤ 0.25
YTSM	1.02
KQSM	≤ 0.25
MMSM	7.2
TSSM	24.4
TTSM	14.8
SGSM	12.7
KQAV	≤ 0.25
DAHD	≤ 0.25
QSHT	≤ 0.25
PIQW	≤ 0.25
FMCI	≤ 0.25
MYGI	≤ 0.25
ICFI	≤ 0.25

Variant	enrichment ratio
VCSA	≤ 0.25
YCHV	≤ 0.25
HSSA	≤ 0.25
SMEV	≤ 0.25
GVAK	11.7
MVAK	5.7
MVPM	≤ 0.25
MVAM	39.4
GVPM	≤ 0.25
MVWM	0.553
NVAK	≤ 0.25
GVTM	8.91
GVAM	15.2
SAME	0.508
WCYN	≤ 0.25
KFKF	≤ 0.25
GTRF	≤ 0.25
TSNN	12.2
FSNL	≤ 0.25
KSNN	≤ 0.25
KSNL	≤ 0.25
TSNL	12.5
LCNN	≤ 0.25
LVAI	≤ 0.25

Variant	enrichment ratio
NFCN	≤ 0.25
TCAE	≤ 0.25
HVSV	≤ 0.25
VCAH	≤ 0.25
TCAV	13.4
KCSV	≤ 0.25
TCEF	13.2
TCSV	17.7
VEEF	≤ 0.25
KCAH	≤ 0.25
KCAV	≤ 0.25
TCAH	11.7
KCEF	≤ 0.25
SLYY	≤ 0.25
DQFN	≤ 0.25
RPHE	≤ 0.25
SDPC	≤ 0.25
FRSR	≤ 0.25
